In paper PMC7862700, “An all-to-all approach to the identification of sequence-specific readers for epigenetic DNA modifications on cytosine”:

How the values were obtained:
Test in all cases: DAPPL (digital affinity profiling via proximity ligation, sequencing); 10 mM Tris-HCl pH 7.5, 50 mM NaCl, 1 mM DTT, 4% glycerol, room temperature, 30 min; GST-TFs on glutathione beads, 16-mer random dsDNA library, 0.1% formaldehyde crosslink after washing; high values mean tight binding
Conditions in all cases: protein: recombinant; tags: N-terminal GST; dsDNA, one strand shown
FLI1 = target: T1, FLI1 (Homo sapiens, UniProt Q01543 1-452)
T1 sequence: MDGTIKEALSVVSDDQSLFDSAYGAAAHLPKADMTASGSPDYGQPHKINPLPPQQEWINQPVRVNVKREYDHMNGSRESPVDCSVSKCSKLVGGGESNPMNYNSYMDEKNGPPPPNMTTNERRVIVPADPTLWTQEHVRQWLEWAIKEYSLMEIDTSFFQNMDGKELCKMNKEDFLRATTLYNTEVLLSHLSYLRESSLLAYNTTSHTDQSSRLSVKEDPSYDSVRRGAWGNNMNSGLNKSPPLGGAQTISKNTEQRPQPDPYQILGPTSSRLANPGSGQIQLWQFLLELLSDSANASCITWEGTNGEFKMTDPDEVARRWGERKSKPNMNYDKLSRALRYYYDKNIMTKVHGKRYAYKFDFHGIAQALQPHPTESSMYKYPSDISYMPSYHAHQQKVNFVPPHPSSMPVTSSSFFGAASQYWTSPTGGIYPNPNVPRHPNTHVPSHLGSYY
How it was run: (§1)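 After expression in yeast as GST fusions, human transcription factors were bound to glutathione beads, DNA-barcoded and mixed with a tag-only sample. The pools were incubated with 200 nmole of a 16-mer random double-stranded DNA library in Tris/NaCl/DTT/glycerol buffer (30 min, room temperature), washed and crosslinked with 0.1% formaldehyde. Proximity ligation with BsaI/T4 ligase ran for 1 h at 37 °C, before PCR amplification and sequencing on an Illumina NextSeq500. Binding signal is a hexamer's read frequency for a factor divided by its frequency for the tag-only sample.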

ELK1 = target: T2, ELK1 (Homo sapiens, UniProt P19419 1-428)
T2 sequence: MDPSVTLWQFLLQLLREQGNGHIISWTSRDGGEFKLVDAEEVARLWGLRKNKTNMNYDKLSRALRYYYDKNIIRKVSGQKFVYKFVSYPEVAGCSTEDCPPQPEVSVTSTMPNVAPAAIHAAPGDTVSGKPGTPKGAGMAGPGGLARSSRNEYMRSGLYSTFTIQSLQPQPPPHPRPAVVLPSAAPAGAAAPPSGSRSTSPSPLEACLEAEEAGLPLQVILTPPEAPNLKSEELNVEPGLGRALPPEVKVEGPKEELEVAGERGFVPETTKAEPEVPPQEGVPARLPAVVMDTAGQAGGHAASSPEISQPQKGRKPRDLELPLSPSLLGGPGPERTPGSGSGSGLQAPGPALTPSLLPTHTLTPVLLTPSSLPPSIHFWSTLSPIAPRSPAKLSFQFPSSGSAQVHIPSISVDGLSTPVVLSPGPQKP
How it was run: as §1

GABPA = target: T3, GABPA (Homo sapiens, UniProt Q06546 1-454)
T3 sequence: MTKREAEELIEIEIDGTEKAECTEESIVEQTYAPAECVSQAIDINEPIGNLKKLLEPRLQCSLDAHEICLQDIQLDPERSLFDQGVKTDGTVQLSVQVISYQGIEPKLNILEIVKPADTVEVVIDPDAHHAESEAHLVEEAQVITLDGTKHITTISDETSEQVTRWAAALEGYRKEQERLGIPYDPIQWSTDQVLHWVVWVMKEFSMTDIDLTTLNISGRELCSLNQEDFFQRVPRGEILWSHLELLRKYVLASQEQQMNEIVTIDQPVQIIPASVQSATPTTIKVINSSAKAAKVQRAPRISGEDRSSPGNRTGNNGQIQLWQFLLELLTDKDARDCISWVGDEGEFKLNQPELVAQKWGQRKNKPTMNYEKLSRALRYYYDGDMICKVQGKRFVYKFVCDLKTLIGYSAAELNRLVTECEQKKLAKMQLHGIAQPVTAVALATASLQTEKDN
How it was run: as §1

ERG = target: T4, ERG (Homo sapiens, UniProt P11308 1-479)
T4 sequence: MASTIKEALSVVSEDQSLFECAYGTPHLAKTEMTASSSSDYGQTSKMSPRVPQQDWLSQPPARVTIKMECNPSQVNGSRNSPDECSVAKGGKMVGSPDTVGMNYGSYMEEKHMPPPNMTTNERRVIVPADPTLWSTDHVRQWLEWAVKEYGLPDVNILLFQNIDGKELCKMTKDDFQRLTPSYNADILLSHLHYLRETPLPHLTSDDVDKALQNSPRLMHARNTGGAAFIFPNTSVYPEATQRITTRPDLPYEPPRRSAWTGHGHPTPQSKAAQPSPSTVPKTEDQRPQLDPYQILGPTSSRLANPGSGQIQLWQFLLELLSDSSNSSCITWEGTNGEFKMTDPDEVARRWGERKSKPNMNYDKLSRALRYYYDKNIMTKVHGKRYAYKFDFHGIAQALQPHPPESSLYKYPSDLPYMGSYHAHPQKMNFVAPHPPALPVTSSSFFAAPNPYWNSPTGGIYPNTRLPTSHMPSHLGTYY
How it was run: as §1

ELF1 = ELF1 (Homo sapiens, UniProt P32519 1-619)
Chain of ELF1 (P32519 whole entry): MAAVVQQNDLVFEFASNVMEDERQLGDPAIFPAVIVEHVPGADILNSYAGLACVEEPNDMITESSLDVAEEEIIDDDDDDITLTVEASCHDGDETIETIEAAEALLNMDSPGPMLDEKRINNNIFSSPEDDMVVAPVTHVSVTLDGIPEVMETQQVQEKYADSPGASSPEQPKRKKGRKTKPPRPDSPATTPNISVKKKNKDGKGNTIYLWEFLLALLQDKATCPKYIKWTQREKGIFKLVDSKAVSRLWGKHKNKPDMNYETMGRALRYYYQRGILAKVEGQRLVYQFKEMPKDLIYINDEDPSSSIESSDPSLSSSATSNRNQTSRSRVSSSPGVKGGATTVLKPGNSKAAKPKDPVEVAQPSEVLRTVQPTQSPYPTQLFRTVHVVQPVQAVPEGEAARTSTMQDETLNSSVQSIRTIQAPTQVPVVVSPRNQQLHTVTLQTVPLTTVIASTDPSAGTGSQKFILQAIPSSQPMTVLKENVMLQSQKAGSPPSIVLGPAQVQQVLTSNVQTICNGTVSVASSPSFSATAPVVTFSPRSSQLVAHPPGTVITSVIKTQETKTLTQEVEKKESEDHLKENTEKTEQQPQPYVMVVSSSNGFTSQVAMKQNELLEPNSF
How it was run: as §1

EHF = target: T5, EHF (Homo sapiens, UniProt Q9NZC4 1-300)
T5 sequence: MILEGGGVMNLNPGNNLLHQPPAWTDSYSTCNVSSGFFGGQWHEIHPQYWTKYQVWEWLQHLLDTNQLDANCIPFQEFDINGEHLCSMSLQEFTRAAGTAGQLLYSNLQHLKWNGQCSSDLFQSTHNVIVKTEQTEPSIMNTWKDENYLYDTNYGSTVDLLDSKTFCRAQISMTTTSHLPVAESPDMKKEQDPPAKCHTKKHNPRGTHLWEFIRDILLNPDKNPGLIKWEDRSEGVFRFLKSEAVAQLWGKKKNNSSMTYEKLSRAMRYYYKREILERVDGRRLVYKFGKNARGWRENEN
How it was run: as §1

SPI1 = SPI1 (Homo sapiens, UniProt P17947 1-270)
How it was run: as §1

SPIB = SPIB (Homo sapiens, UniProt Q01892 1-262)
Chain of SPIB (Q01892 whole entry): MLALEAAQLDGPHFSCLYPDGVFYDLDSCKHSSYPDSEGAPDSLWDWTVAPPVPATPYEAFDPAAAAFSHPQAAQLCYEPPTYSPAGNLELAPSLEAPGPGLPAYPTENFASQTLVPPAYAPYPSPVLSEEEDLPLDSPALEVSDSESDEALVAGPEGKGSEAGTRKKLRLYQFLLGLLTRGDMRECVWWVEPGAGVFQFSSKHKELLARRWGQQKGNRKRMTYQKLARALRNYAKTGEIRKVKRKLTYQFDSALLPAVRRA
How it was run: as §1

ELK3 = target: T6, ELK3 (Homo sapiens, UniProt P41970 1-407)
T6 sequence: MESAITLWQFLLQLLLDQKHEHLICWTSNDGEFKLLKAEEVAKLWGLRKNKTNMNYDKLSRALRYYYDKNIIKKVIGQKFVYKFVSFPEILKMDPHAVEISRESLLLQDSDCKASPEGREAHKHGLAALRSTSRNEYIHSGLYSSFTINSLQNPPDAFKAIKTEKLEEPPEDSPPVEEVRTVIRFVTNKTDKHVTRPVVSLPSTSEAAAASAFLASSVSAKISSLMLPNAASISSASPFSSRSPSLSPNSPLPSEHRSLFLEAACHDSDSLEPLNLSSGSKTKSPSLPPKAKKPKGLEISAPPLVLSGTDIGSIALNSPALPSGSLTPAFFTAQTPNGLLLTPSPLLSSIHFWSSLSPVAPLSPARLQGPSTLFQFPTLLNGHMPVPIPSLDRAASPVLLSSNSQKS
How it was run: as §1

Sequence | binding signal (FLI1) | binding signal (ELK1) | binding signal (GABPA) | binding signal (ERG) | binding signal (ELF1) | binding signal (EHF) | binding signal (SPI1) | binding signal (SPIB) | binding signal (ELK3)
ATGTCT | 1.21 fold enrichment (6-mer frequency, TF over GST control) | 1.28 fold enrichment (6-mer frequency, TF over GST control) | 1.36 fold enrichment (6-mer frequency, TF over GST control) | 1.22 fold enrichment (6-mer frequency, TF over GST control) | 1.29 fold enrichment (6-mer frequency, TF over GST control) | 1.13 fold enrichment (6-mer frequency, TF over GST control) | 1.32 fold enrichment (6-mer frequency, TF over GST control) | 1.3 fold enrichment (6-mer frequency, TF over GST control) | 1.18 fold enrichment (6-mer frequency, TF over GST control)
AATGAG | 1.09 fold enrichment (6-mer frequency, TF over GST control) | 1.18 fold enrichment (6-mer frequency, TF over GST control) | 1.22 fold enrichment (6-mer frequency, TF over GST control) | 1.12 fold enrichment (6-mer frequency, TF over GST control) | 1.14 fold enrichment (6-mer frequency, TF over GST control) | 1.18 fold enrichment (6-mer frequency, TF over GST control) | 1.51 fold enrichment (6-mer frequency, TF over GST control) | 1.08 fold enrichment (6-mer frequency, TF over GST control) | 1.23 fold enrichment (6-mer frequency, TF over GST control)
TTTTCG | 1.18 fold enrichment (6-mer frequency, TF over GST control) | 1.28 fold enrichment (6-mer frequency, TF over GST control) | 1.24 fold enrichment (6-mer frequency, TF over GST control) | 1.2 fold enrichment (6-mer frequency, TF over GST control) | 1.22 fold enrichment (6-mer frequency, TF over GST control) | 1.25 fold enrichment (6-mer frequency, TF over GST control) | 1.27 fold enrichment (6-mer frequency, TF over GST control) | 1.16 fold enrichment (6-mer frequency, TF over GST control) | 1.35 fold enrichment (6-mer frequency, TF over GST control)
TCTATC | 1.25 fold enrichment (6-mer frequency, TF over GST control) | 1.27 fold enrichment (6-mer frequency, TF over GST control) | 1.21 fold enrichment (6-mer frequency, TF over GST control) | 1.21 fold enrichment (6-mer frequency, TF over GST control) | 1.25 fold enrichment (6-mer frequency, TF over GST control) | 1.19 fold enrichment (6-mer frequency, TF over GST control) | 1.22 fold enrichment (6-mer frequency, TF over GST control) | 1.17 fold enrichment (6-mer frequency, TF over GST control) | 1.37 fold enrichment (6-mer frequency, TF over GST control)
ATTTGC | 1.3 fold enrichment (6-mer frequency, TF over GST control) | 1.36 fold enrichment (6-mer frequency, TF over GST control) | 1.34 fold enrichment (6-mer frequency, TF over GST control) | 1.32 fold enrichment (6-mer frequency, TF over GST control) | 1.34 fold enrichment (6-mer frequency, TF over GST control) | 1.17 fold enrichment (6-mer frequency, TF over GST control) | 1.41 fold enrichment (6-mer frequency, TF over GST control) | 1.32 fold enrichment (6-mer frequency, TF over GST control) | 1.2 fold enrichment (6-mer frequency, TF over GST control)
ACTTTA | 1.12 fold enrichment (6-mer frequency, TF over GST control) | 1.26 fold enrichment (6-mer frequency, TF over GST control) | 1.29 fold enrichment (6-mer frequency, TF over GST control) | 1.17 fold enrichment (6-mer frequency, TF over GST control) | 1.21 fold enrichment (6-mer frequency, TF over GST control) | 1.2 fold enrichment (6-mer frequency, TF over GST control) | 1.33 fold enrichment (6-mer frequency, TF over GST control) | 1.19 fold enrichment (6-mer frequency, TF over GST control) | 1.22 fold enrichment (6-mer frequency, TF over GST control)
GCTCGC | 1.39 fold enrichment (6-mer frequency, TF over GST control) | 1.29 fold enrichment (6-mer frequency, TF over GST control) | 1.41 fold enrichment (6-mer frequency, TF over GST control) | 1.29 fold enrichment (6-mer frequency, TF over GST control) | 1.42 fold enrichment (6-mer frequency, TF over GST control) | 1.27 fold enrichment (6-mer frequency, TF over GST control) | 1.29 fold enrichment (6-mer frequency, TF over GST control) | 1.42 fold enrichment (6-mer frequency, TF over GST control) | 1.38 fold enrichment (6-mer frequency, TF over GST control)
TTCTAG | 1.27 fold enrichment (6-mer frequency, TF over GST control) | 1.26 fold enrichment (6-mer frequency, TF over GST control) | 1.38 fold enrichment (6-mer frequency, TF over GST control) | 1.33 fold enrichment (6-mer frequency, TF over GST control) | 1.25 fold enrichment (6-mer frequency, TF over GST control) | 1.2 fold enrichment (6-mer frequency, TF over GST control) | 1.2 fold enrichment (6-mer frequency, TF over GST control) | 1.14 fold enrichment (6-mer frequency, TF over GST control) | 1.3 fold enrichment (6-mer frequency, TF over GST control)
